# Assay outcomes from PubChem.
# dFosB act: activators of delta FosB homodimer, primary screen, biochemical, fluorescence polarization, TAMRA-CDK5 oligo, single point. Protein FosB (Mus musculus), P13346. purified delta FosB; percent of positive-control signal above neutral wells. activation, % at 25 µM. 340,000 tested, 0.99% active;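 active = mean activation above about 17%, with every replicate also reaching it, limit read from the data, passing the limit was not always enough; inconclusive = only one of the two conditions met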
# Target sequence (P13346 whole entry, looked up): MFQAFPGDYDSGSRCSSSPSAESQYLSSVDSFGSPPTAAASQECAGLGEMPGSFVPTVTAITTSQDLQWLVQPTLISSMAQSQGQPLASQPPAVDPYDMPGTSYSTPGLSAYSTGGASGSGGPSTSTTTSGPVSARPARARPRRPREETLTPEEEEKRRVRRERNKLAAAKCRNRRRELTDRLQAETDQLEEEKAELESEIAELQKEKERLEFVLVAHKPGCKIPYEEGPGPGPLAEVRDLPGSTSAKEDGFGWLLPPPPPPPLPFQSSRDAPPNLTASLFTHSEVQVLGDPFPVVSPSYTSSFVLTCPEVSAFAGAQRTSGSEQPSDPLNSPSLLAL
# Yeast superoxide: reduction of superoxide in aged yeast, primary screen, HTS; superoxide response (% of plate mean), % at 10 µM; AID 2690, 2010; 330,000 tested, 0.18% active; S. cerevisiae aged cells, superoxide DHE fluorescence; hits give low values;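 active = superoxide response under a set limit, about three screen SD below normal, cut at about 65% in these data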;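 note: yeast aged for seven days with compound at 30 °C before DHE staining; 100% = average MFI of all compound-treated wells on the plate with controls excluded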
# NR3A LBD binder: binders of NR3A ligand-binding domain, primary screen, biophysical, differential scanning fluorimetry, uHTS; NR3A LBD differential scanning fluorimetry, Tm shift; 0% = protein alone, 100% = glycine-bound protein; Glutamate receptor ionotropic, NMDA 3A (GRIN3A) ligand-binding domain; 340,000 tested, 2.5% active; Tm shift relative to glycine control, % at 25 µM; AID 1259313, 2017;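 active = melting temperature shift of at least 10% of the positive control shift, at one fixed dose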
# UBC13 inh: UBC13 polyubiquitin chain formation inhibitors, primary screen, biochemical, TR-FRET, uHTS. 330,000 tested, 0.47% active. inhibition, % at 20 µM. Ubiquitin-conjugating enzyme E2 N (Homo sapiens), P61088; in the data active = inhibition above about 45%, passing the limit was not always enough; inconclusive = no clear call, values can overlap the other calls
# Target sequence (P61088 whole entry, looked up): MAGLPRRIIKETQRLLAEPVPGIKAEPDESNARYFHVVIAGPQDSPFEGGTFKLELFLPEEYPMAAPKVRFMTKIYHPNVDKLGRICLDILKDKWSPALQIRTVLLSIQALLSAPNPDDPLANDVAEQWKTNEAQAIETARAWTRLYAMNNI
# NALP1 inh: NALP1 inflammasome inhibitors in reconstituted yeast, colorimetric, S. cerevisiae, triplicate retest | S. cerevisiae NALP1/ASC/caspase-1 growth, X-gal OD620, 72 h | inhibition, % at 10 µM | 280,000 tested, 0.61% active | AID 2071, 2009; in the data active = inhibition mostly above about 24%, no sharp cut-off; inactive = mostly below about 32%
# * marks the source's active call; other numbers are inactive results; ? = inconclusive; · = not tested or not shown. Shown are actives, neighbours in structure and some others; about 4.3% of the full set was active somewhere.
SMILES,dFosB act,Yeast superoxide,NR3A LBD binder,UBC13 inh,NALP1 inh
Cc1ccccc1CN(C)CC(=O)Nc1ccccc1Oc1ccccc1,-3,96,14*,2,20
Cc1ccc(NC(=O)C2=NNC(=O)CC2)cc1F,2,149,1,0,36*
O=C(Nc1cccc(F)c1)c1cccnc1NCCc1ccccc1,-10,90,17*,14,22
O=C(O)CCCN1C(=O)/C(=C/c2ccc(-c3nc4ccccc4s3)o2)SC1=S,-21,107,26*,-141,23
COc1cccc(C(=O)CC(=O)C(=O)Nc2cc(OC)c(OC)c(OC)c2)c1,·,83,·,-8,5
CC(C)(C)C1=CC(=O)C(=O)C(C(C)(C)C)=C1,-4,88,5,0,51*
CC(C)C(=O)Nc1ccc(S(=O)(=O)Nc2nccc(/C=C/c3ccccc3)n2)cc1,-2,111,-9,4,29
CC(=O)Nc1ccc(S(=O)(=O)N(C)CC(=O)OCC(=O)N2CCCCC2)cc1,3,101,-1,1,·
O=C(Nc1ccc(-c2noc(-c3cccs3)n2)cc1)c1cccnc1,-14,106,28*,11,6
CCOc1ccccc1OCc1nn2c(COc3ccccc3)nnc2s1,-12,95,14*,2,31
Cc1ccc(C(=O)O/N=C/c2c(N3CCOCC3)n(C)c3ccccc23)cc1,-9,89,-10,18,-4
COc1ccc(OC)c(-c2csc(NC(=O)COC(=O)C3CCC3)n2)c1,-5,123,-2,-4,·
CCOc1ccc(NC(=O)c2cccc(NC(C)=O)c2)cc1S(=O)(=O)N1CCCC1,-13,·,3,0,·
O=C(Nc1ccc(COc2ccccc2)cc1)c1cccc([N+](=O)[O-])c1,7,105,22*,-18,33
O=C(NNC(=O)c1cccs1)Nc1cccc(Cl)c1,8,103,1,-5,6
O=C1c2cc(Cl)ccc2-c2c(O)cc(Cl)cc21,4,·,14*,·,·
CCOc1ccc(NC(=O)c2ccccc2OC)cc1,1,98,-1,9,-7
O=C(c1ccc(Cl)cc1)N(Cc1ccccc1F)N1C(=O)CCCC1=O,-3,100,0,11,7
O=C(NCc1ccc(Cl)cc1)C1CCC(=O)N(C2CCCCCC2)C1 (stereo not given),1,94,10*,1,22
COc1ccc([N+](=O)[O-])cc1NC(=O)CSCc1ccc(Br)cc1,-1,92,-4,-4,14
Cn1c(CNC(=O)CNS(=O)(=O)c2ccc(Cl)cc2)cc(=O)n(C)c1=O,-6,89,0,1,12
Cn1cnc(S(=O)(=O)Nc2ccc(OC(F)F)cc2)c1,-1,99,-1,-5,1
CSC1=NC2(CC(c3ccccc3)Oc3cc(O)ccc32)CC(C)(C)N1 (stereo not given),-5,107,11*,15,6
CC(=O)Nc1ccc(S(=O)(=O)Nc2cccc(-c3nc4cc(C)ccc4o3)c2)cc1,-10,98,16*,3,·
CCOC(=O)c1[nH]c(C)c(CCC(=O)OC)c1C,4,94,-1,7,32
SMILES,dFosB act,Yeast superoxide,NR3A LBD binder,UBC13 inh,NALP1 inh
N#Cc1ccc(OCC(=O)N2CCN(S(=O)(=O)c3cccc(Cl)c3)CC2)cc1,-10,117,2,2,·
Cc1cc(C)cc(Nc2nc(-c3ccc(S(=O)(=O)N4CCCC4)cc3)cs2)c1,-12,90,4,-11,-22
COc1ccc2c(c1)c(CC(=O)NCc1cc([N+](=O)[O-])ccc1O)c(C)n2C(=O)c1ccc(Cl)cc1,-7,·,24*,-9,6
Fc1cc(Br)ccc1NC(=S)NCCc1ccccc1,1,102,30*,0,6
CCOC(=O)C1(CCOc2ccccc2)CCN(C(=O)CCSC)CC1,-3,89,-2,·,·
CCOc1ccc(NC(=O)C2CCCN(S(C)(=O)=O)C2)cc1 (stereo not given),-1,99,0,8,2
O=S1(=O)c2c(Oc3cccc4ccccc34)cccc2OC(COCc2ccccc2)CN1C1CCCC1 (stereo not given),-12,·,18*,·,·
CCC1CCCCN1C(=O)CSc1nnc(CNC(=O)c2c(F)cccc2Cl)o1 (stereo not given),-9,88,-3,-6,-20
CCN(CC)CCNC(=O)c1ccc(NC(=O)Cc2ccc(OC)c(S(=O)(=O)N3CCOCC3)c2)cc1,-6,·,0,·,·
CC(=O)c1ccc(S(=O)(=O)N(CC(=O)NC2CC2)Cc2ccc(F)cc2)cc1,-3,·,0,-1,·
Cc1ccc(S(=O)(=O)NCC(=O)N2CCOCCOCCOCC2)cc1,-14,96,-2,0,13
COC(=O)C1CC(c2ccc(Cl)cc2)=NO1 (stereo not given),-6,109,1,6,11
O=C(c1cnccn1)N1CCc2ccccc2C1,-5,112,-2,-15,5
O=C(Nc1ccc(Cl)cc1)Nc1cc([N+](=O)[O-])ccc1F,5,96,3,6,22
O=C(CSc1nc2ccccc2s1)c1ccc(O)cc1O,13,102,30*,-1,9
Cc1ccc(S(=O)(=O)NCC(=O)OCC(=O)N2N=C(c3ccc(Cl)cc3)CC2c2ccco2)cc1C (stereo not given),-9,100,31*,-11,27
O=S(=O)(NCCc1ccccc1)c1ccc(F)cc1Br,-3,94,13*,·,·
Cc1cc(SCC(=O)N/N=C/c2ccc(O)c(O)c2O)c(C)cc1Br,-5,88,25*,-24,-11
CS(=O)(=O)N1CCN(C(=O)c2cc(-c3ccncc3)nc3ccc(Cl)cc23)CC1,-7,99,0,0,21
O=C(NCc1ccccc1Cl)c1ccccc1CCc1ccccc1,-6,109,-1,-8,25
COC(=O)c1ccccc1Nc1ccnc(Cl)n1,-17,116,6,11,·
Oc1cc2c(cc1C(c1ccc(Br)cc1)N1CCCC1)OCO2 (stereo not given),3,·,29*,5,43*
Cc1ccc(S(=O)(=O)Nc2cc(=O)[nH]c(SCc3ccc(Cl)cc3)n2)cc1,-2,100,11*,·,-15
O=C1/C(=C\c2ccc(O)cc2)SC(=S)N1Cc1ccccc1,-3,103,34*,-56,3
O=C1CC(N2CCCN(C3CC(=O)N(c4ccc(F)cc4)C3=O)CC2)C(=O)N1c1ccc(F)cc1 (stereo not given),-3,91,1,9,39*
O=C(NC1CCCC1)C1CCCN1C(=O)Oc1ccccc1 (stereo not given),-2,94,0,9,4
O=C(CSc1nnc(CNC(=O)c2ccco2)o1)Nc1ccc(F)cc1,-4,114,-3,4,1
COC(=O)c1sc(NC(=O)/C=C/c2ccc(C)cc2)nc1C,2,98,23*,3,19
O=c1c2cc(Br)ccc2[nH]c(=S)n1Cc1cccnc1,43*,100,-4,?,6
